The values below come from PubChem BioAssay (NCATS).

The nature of assay [1]: qHTS profiling of the MIPE4 collection as inhibitors of Plasmodium falciparum (3D7) proliferation (AID 743344; call rule not given here;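 further: scaled between DMSO vehicle wells and 0.29 µM artemisinin as full inhibition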). The note with it: P. falciparum 3D7 in erythrocytes, SYBR Green DNA fluorescence, 72 h; at 28.5 µM unless noted. Summed up: (§1)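 Parasite DNA was quantified by SYBR Green I fluorescence (ex 485, em 535 nm) after overnight lysis in saponin/Triton buffer at room temperature. Cultures at 0.3% parasitemia and 2.5% hematocrit were first exposed to compound for 72 h at 37 C; signals were normalised to artemisinin (0.29 uM) and vehicle wells.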
In general terms: In qHTS, concentration-response curves come from the screen itself.

Assay [2] can be described thus: qHTS profiling of the MIPE4 collection as inhibitors of Plasmodium falciparum (DD2) proliferation (AID 743345; call rule not given here). To be noted: P. falciparum Dd2 in erythrocytes, SYBR Green DNA, 72 h; at 28.5 µM unless noted. Summed up: as §1
The nature of assay [3]: qHTS for Inhibitors of the Functional Ribonucleoprotein Complex (vRNP) of Lassa (LASV) Arenavirus: LASV Primary Screen - GLuc reporter signal (AID 1347082; calls by dose curve; tested in HEK293 reporter line; further: on the % scale 0 is the no-effect control and ±100 the full control effect; nearly all actives have a fitted effect of over 60% in size).
Assay [4] in a line: qHTS for Inhibitors of the Functional Ribonucleoprotein Complex (vRNP) of Lassa (LASV) Arenavirus: Viability assay - alamar blue signal for LASV Primary Screen (AID 1347083; calls by dose curve; tested in HEK293 reporter line; further: nearly all actives have a fitted effect of over 80% in size; further: potency means the concentration at half of the fitted maximal effect).
Assay [5] can be described thus: qHTS for Inhibitors of the Functional Ribonucleoprotein Complex (vRNP) of Lymphocytic Choriomeningitis Arenaviruses (LCMV): Viability assay - alamar blue signal for LCMV Primary Screen (AID 1347085; calls by dose curve; tested in HEK293 reporter line; further: nearly all actives have a fitted effect of over 80% in size; further: potency means the concentration at half of the fitted maximal effect).
Assay [6] concerns the target Nucleoprotein (Lymphocytic choriomeningitis virus (strain Armstrong)) (UniProt P09992). Kind of assay: qHTS for Inhibitors of the Functional Ribonucleoprotein Complex (vRNP) of Lymphocytic Choriomeningitis Arenaviruses (LCMV): LCMV Primary Screen - GLuc reporter signal (AID 1347086). Further: nearly all actives have a fitted effect of over 70% in size. Further: potency means the concentration at half of the fitted maximal effect. On activity change, negative = inhibition: on the % scale 0 is the no-effect control and ±100 the full control effect.
A short description of assay [7]: Primary qHTS for inhibitors of SARS-S pseudo-typed particle cell entry (AID 1479145). Further: nearly all actives have a fitted effect of over 45% in size.
Assay [8] in a line: Primary qHTS for Huh7 cytotoxicity: counterscreen for inhibitors of MERS-S pseudotyped particle cell entry (AID 1479147). On activity change, negative = cytotoxicity: on the % scale 0 is the no-effect control and ±100 the full control effect. To be noted: outcome: dose series up to 57.1 µM unless noted.
The nature of assay [9]: Primary qHTS for inhibitors of MERS-S pseudo-typed particle cell entry (AID 1479149). Further: nearly all actives have a fitted effect of over 60% in size. On activity change, negative = inhibition: on the % scale 0 is the no-effect control and ±100 the full control effect.
Assay [10] in a line: Primary qHTS for Vero E6 cytotoxicity: counterscreen for inhibitors of SARS-S pseudo-typed particle cell entry (AID 1479150). On activity change, negative = cytotoxicity: on the % scale 0 is the no-effect control and ±100 the full control effect. The note with it: outcome: dose series up to 57.1 µM unless noted.
Assay [11] is described as follows: Cytotoxicity counterscreen for inhibitors of SARS-CoV-2 cell entry (AID 1645845). Further: nearly all actives have a fitted effect of over 50% in size. Summed up: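 ATP-content luminescence (ATPLite 1step, 15 min RT) read after 48 h compound exposure of Expi293F cells stably expressing human ACE2; normalized to cells-only wells and media-only wells.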
A short description of assay [12]: Primary qHTS to identify inhibitors of SARS-CoV-2 cell entry (AID 1645846). Further: nearly all actives have a fitted effect of over 45% in size. To be noted: activity change, negative = inhibition: at 57.1 µM (top of the series) unless noted. Summed up: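 Using luciferase-reporting pseudoviruses carrying Wuhan-Hu-1 spike, the screen tracks entry into stably ACE2-expressing cells over 48 hr. Activity is expressed relative to spike particles versus particles lacking any fusion protein.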

A further assay has as its system CRL-7250. Kind of assay: qHTS assay to identify novel small-molecules to repurpose for Merkel cell carcinoma treatment (AID 1296009; active means well fitted inhibition curve with a large enough effect; further: nearly all actives have a fitted effect of over 60% in size). The note with it: MCC and control cell lines, CellTiter-Glo viability, 72 h; series mostly up to 92 µM. Summed up: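 Cell viability, measured as CellTiter-Glo luminescence, was normalized between DMSO and no-cell wells. The cells had been exposed to 8- or 11-point compound dilutions for 72 hr at 37 degree celsius.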

Assay [13] in a line: Confirmatory qHTS for VERO E6 Cytotoxicity Assay: Counterscreen for SARS-CoV-2 CPE Assay (AID 1508605). Further: on the % scale 0 is the no-effect control and ±100 the full control effect; nearly all actives have a fitted effect of over 60% in size.
Assay [14] is described as follows: Confirmatory qHTS for activators (rescue) of SARS-CoV-2 Cytopathic Effect (CPE) (AID 1508606). Further: potency means the concentration at half of the fitted maximal effect; nearly all actives have a fitted effect of over 70% in size.

Values joined by “and” are separate entries in the source; they are usually repeats but may differ in a detail not shown here. Equal values may be shown once. Results filed as inconclusive are left out. Active and inactive are the calls of the source. Unless noted, the call rests on the fitted dose curve.

Chain of Nucleoprotein (Lymphocytic choriomeningitis virus (strain Armstrong)) (P09992 whole entry, looked up): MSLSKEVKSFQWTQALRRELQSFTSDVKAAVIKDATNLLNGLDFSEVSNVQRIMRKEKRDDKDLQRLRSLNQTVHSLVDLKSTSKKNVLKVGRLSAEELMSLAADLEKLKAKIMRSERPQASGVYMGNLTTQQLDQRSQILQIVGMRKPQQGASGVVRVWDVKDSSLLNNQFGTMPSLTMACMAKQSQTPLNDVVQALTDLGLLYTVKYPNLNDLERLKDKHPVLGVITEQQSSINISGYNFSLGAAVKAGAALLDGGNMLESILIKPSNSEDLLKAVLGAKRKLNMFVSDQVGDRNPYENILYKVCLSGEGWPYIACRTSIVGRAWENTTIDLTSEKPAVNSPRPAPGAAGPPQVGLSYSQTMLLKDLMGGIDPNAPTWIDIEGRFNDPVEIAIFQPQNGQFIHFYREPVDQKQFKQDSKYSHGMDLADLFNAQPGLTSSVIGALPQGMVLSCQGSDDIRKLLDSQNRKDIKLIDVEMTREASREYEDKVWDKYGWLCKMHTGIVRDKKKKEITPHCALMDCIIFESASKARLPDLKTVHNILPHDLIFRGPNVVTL

`CN1c2cc(O)c(N=NC(N)=O)cc2CC1S(=O)(=O)O` (centres undefined) registered a parasite growth, % of DMSO control in [1] of 37.8%. The parasite growth remaining, % of DMSO control (lower = more inhibition) in assay [2] stood at 64.1%. Also, the Potency result in assay [3], in [4], in [5], in [6], in assay [7] and in assay [9] was “inactive” each time. The Potency result (in assay [11]; with CRL-7250) was “inactive” in each case. The call in [8] and in assay [10] was inactive. In addition, in assay [12], the activity change, negative = inhibition was 4.67%.

`Cc1cc(NC(=O)Nc2ccc(N(C)C)cc2)c2cc(F)cc(F)c2n1`: the Potency result (in [3]; in assay [4]; in assay [5]; in [6]; in assay [11]; in the assay with CRL-7250) was “inactive” each time. Moreover, the activity change, negative = inhibition in assay [12] is -12.4% [at 27.1 µM].

Regarding `CCCCCCCCCC(=O)N[C@@H](Cc1c[nH]c2ccccc12)C(=O)N[C@H](CC(N)=O)C(=O)N[C@@H](CC(=O)O)C(=O)N[C@@H]1C(=O)NCC(=O)N[C@@H](CCCN)C(=O)N[C@@H](CC(=O)O)C(=O)N[C@H](C)C(=O)N[C@@H](CC(=O)O)C(=O)NCC(=O)N[C@H](CO)C(=O)N[C@@H]([C@@H](C)CC(=O)O)C(=O)N[C@@H](CC(=O)c2ccccc2N)C(=O)O[C@@H]1C`, the Potency result in [3], in assay [4], in assay [5], in [6], in [7] and in assay [9] was “inactive” each time. For the same compound, the Potency entry (in assay [11]; in assay [12]; in the assay with CRL-7250) was “inactive” throughout. Moreover, the outcome in assay [8] was “inactive [at 26.4 µM]”. Also, the call in assay [10] was inactive. Moreover, the activity change, negative = inhibition in assay [12] was -32.9% [at 27.1 µM].

Take `CC1COC2(CCN(c3nc(=O)c4cc(C(F)(F)F)cc([N+](=O)[O-])c4s3)CC2)O1` (centres undefined): the Potency result (in assay [3]; in assay [4]; in assay [5]; in assay [6]; in [11]; with CRL-7250) was “inactive” each time.

Take `O=C(CCN1CCN(C(=O)OCc2cc(Cl)cc(Cl)c2)CC1)c1ccc2[nH]c(=O)oc2c1`: the Potency result (in assay [3]; in assay [4]; in assay [5]; in assay [6]; in assay [11]; with CRL-7250) was “inactive” each time. Besides, the activity change, negative = inhibition in [12] is -26.2%.

For the compound `CN(C)CC(C)(C)CNc1nn2c(-c3ccccc3)nnc2cc1C1CCC1`, the Potency result (in assay [3]; in assay [11]; in the assay on CRL-7250) was “inactive” each time. The values for the Potency in assay [4], in [5] and in assay [6] were 15.3 µM (active), 2.17 µM (active) and 17.2 µM (active), respectively.

Regarding `CC1CCN(c2cc(N3CCN(C)CC3)ccc2NC(=O)c2cc(C#N)c[nH]2)CC1`, the Potency entry (in [3]; in assay [4]; in assay [5]; in assay [6]; in assay [11]; with CRL-7250) was “inactive” throughout.

On to `O=C(O)CCn1c2c(c3ccccc31)C[C@H](NS(=O)(=O)c1ccc(F)cc1)CC2`, for which the Potency result in assay [3], in [4], in [5], in [6], in [7] and in assay [9] was “inactive” each time. Further, the Potency result (in [11]; with CRL-7250) was “inactive” in each case. The compound was classed as inactive in assay [8] and in assay [10]. For the same compound, the activity change, negative = inhibition in [12] is -25.2% and -23.3%.

In the case of `O=C(CS(=O)Cc1ccco1)NCC=CCOc1cc(CN2CCCCC2)ccn1` (centres undefined), the Potency entry (in assay [3]; in [4]; in assay [5]; in assay [6]; in the assay on CRL-7250) was “inactive” throughout.

As for `CCOC(=O)c1c(CSc2ccccc2)n(C)c2cc(Br)c(O)c(CN(C)C)c12`, the Potency entry in assay [3], in assay [4], in [5], in assay [6], in [13] and in assay [11] was “inactive” in each case. In addition, the Potency result with CRL-7250 was “inactive”. In assay [14], the Potency is 11.2 µM (active).

For `CNC(=O)c1ccc(-c2cnc3ncc(Cc4ccc5ncccc5c4)n3n2)cc1F`, the Potency entry (in assay [3]; in assay [4]; in [5]; in assay [6]; in assay [11]; in the assay with CRL-7250) was “inactive” throughout.

For the compound `CCCCCCCCCCCCCCCCCCCCCCO`, the Potency result (in [3]; in assay [4]; in assay [5]; in [6]; in assay [11]; in the assay with CRL-7250) was “inactive” in each case. Besides, the outcome is “inactive [at 0.573 µM]” in assay [7], “inactive [at 0.573 µM]” in assay [8], “inactive [at 0.573 µM]” in [9] and “inactive [at 0.702 µM]” in [12]. In [10], the activity change, negative = cytotoxicity is 2.8% [at 0.573 µM] (inactive). Moreover, in assay [12], the activity change, negative = inhibition was -17.8% [at 27.1 µM].

Consider `C=CC[N+]1([C@H]2C[C@H]3[C@@H]4CC[C@H]5C[C@H](O)[C@@H](N6CCOCC6)C[C@]5(C)[C@@H]4CC[C@]3(C)[C@H]2OC(C)=O)CCCC1`, for which the Potency result (in assay [3]; in [4]; in assay [5]; in assay [6]; in the assay on CRL-7250) was “inactive” in each case.
